The first test addresses TMEM109. The test can be described thus: pooled miR-30 sensor sort-seq; sequence = guide strand. To be noted: shRNA.
With TTTAAAACCAACCAAGCACTGA, the sensor-assay potency score (higher = more potent) is -0.265.

Take TTTCTCTGTTTCTCTTGGCTAG: the sensor-assay potency score (higher = more potent) was -0.388.

For TTCCACATCAAACCTGAACAGT, the sensor-assay potency score (higher = more potent) was -0.603.

As to TTTGAACACATGCTTTCCCCAT, the sensor-assay potency score (higher = more potent) was -0.568.

TATTCTTCACATCATGTGCCAA: the sensor-assay potency score (higher = more potent) was -0.456.

Turning to TTTGGTATGACACTGGCGGTGT, the sensor-assay potency score (higher = more potent) was 0.696.

In the case of TGGGTCAAGACATCAACTGGGG, the sensor-assay potency score (higher = more potent) was -0.224.

TTGAACACATGCTTTCCCCATG: the sensor-assay potency score (higher = more potent) is -0.916.

Turning to TCCCTCGCACAGATCGACCTAT, the sensor-assay potency score (higher = more potent) was -0.902.

Consider TCTGGGTCAAGACATCAACTGG, for which the sensor-assay potency score (higher = more potent) is -1.37.

In the case of TCGCACAGATCGACCTATCTGG, the sensor-assay potency score (higher = more potent) is -0.204.

Sequence TGTGATTCCACATCAAACCTGA came in with a sensor-assay potency score (higher = more potent) of 0.855.

A further test addresses TMEM110. The description is as above. To be noted: shRNA.
TTAGCTTTCGTCTTCCCCTTTC: the sensor-assay potency score (higher = more potent) is -0.779.

Regarding TTTTTAAGTCACAGTAGTCTGG, the sensor-assay potency score (higher = more potent) is -0.583.

As to TAAGTCACAGTAGTCTGGGGGC, the sensor-assay potency score (higher = more potent) was found to be 0.0391.

For the sequence TTAAGTCACAGTAGTCTGGGGG, the sensor-assay potency score (higher = more potent) was -0.231.

TTTAAGTCACAGTAGTCTGGGG yielded a sensor-assay potency score (higher = more potent) of 0.109.

Turning to TTTGTAGTGCAACTGAATGGGG, the sensor-assay potency score (higher = more potent) is -0.728.

Consider TTGGAAGTGTCTAAAAACCATA, for which the sensor-assay potency score (higher = more potent) was -1.5.

As for TTGTAGTGCAACTGAATGGGGA, the sensor-assay potency score (higher = more potent) was -0.276.

For the sequence TTCTTCTAGCTTAGCTTTCGTC, the sensor-assay potency score (higher = more potent) is -0.864.

Consider TTCTAGCTTAGCTTTCGTCTTC, for which the sensor-assay potency score (higher = more potent) is -0.0536.

Take TTTTAAGTCACAGTAGTCTGGG: the sensor-assay potency score (higher = more potent) came out at 0.293.

Regarding TTCAGTGAGATCTGCTAGGTAT, the sensor-assay potency score (higher = more potent) came out at 0.113.

For the origin of these results see the OligoGym collection.
Further: reference of the scale not given here.
